Cruzain inh noDet = qHTS Assay for Promiscuous and Specific Inhibitors of Cruzain (without detergent). 2.3% of 200,000 active. Potency, µM, for inactives: max response, negative = inhibition, most hits filed as inhibitors. Cruzipain (Trypanosoma cruzi), P25779. purified cruzain, Z-FR-AMC fluorescence, no detergent;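 note: plate controls were enzyme without inhibitor for no effect and buffer without enzyme for full effect; nearly all actives have a fitted effect of over 40% in size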
Target sequence (P25779 123-467 limits assumed): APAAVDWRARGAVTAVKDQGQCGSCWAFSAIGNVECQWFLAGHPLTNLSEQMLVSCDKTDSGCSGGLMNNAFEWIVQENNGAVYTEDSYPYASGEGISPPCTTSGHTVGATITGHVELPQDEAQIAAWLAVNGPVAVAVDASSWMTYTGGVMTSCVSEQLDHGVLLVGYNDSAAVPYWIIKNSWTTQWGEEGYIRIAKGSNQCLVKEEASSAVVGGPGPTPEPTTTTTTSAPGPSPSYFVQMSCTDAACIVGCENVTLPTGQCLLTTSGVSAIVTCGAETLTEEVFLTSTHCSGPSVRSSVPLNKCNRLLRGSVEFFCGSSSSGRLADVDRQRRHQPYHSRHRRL
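Purified cruzain at 1.5 nM, pre-incubated 15 min with compound at room temperature in 100 mM sodium acetate pH 5.5, 5 mM DTT, 0.00005% Triton X-100. Reaction started with 2 uM Z-FR-AMC; AMC fluorescence increase over 60 s gives rate.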
Cruzain Triton = qHTS Assay for Promiscuous and Specific Inhibitors of Cruzain (with detergent) | purified cruzain, Z-FR-AMC fluorescence, 0.01% Triton | Potency, µM, inactives show max response, negative = inhibition, most hits filed as inhibitors | 0.43% of 200,000 active | AID 1478, 2009;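 note: plate controls were neutral wells for no effect and buffer without enzyme for full effect; nearly all actives have a fitted effect of over 40% in size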
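Cysteine protease activity tested under reducing, mildly acidic conditions (100 mM sodium acetate pH 5.5, 5 mM DTT) plus 0.01% Triton X-100. Cruzain 1.5 nM; substrate Z-FR-AMC 2 uM; 15 min compound preincubation at room temperature.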
Active calls of the source: *; u = inconclusive. The list is not random: actives were taken first. Their share in the collection is about 2.5%. Calls come from the whole dose curve; as a rule, active = well fitted curve in the direction sought with a large enough effect; inconclusive = small, poorly fitted or top-dose-only effect, or another doubt; inactive = no such curve, though single readings can be large; an effect the other way counts as inactive or inconclusive. Potency is the fitted concentration of half-maximal effect.

SMILES	Cruzain inh noDet	Cruzain Triton
Nc1c(C(=O)c2ccccc2)sc2snc(SCC(=O)c3ccccc3)c12	13µM*	-28%
O=C(O)c1ccc(C(=O)O)c(C(=O)O)c1.[NH-][C@@H]1CCCC[C@@H]1[NH-].[Pt]	27%	4%
CCCCN(CCCC)CC(O)Cn1cc(/C=C/C(=O)c2ccccc2)c2ccccc21 (stereo unspecified)	-1%	-7%
Cc1cc2oc(C(=O)N(Cc3ccc(N(C)C)cc3)CC3CCCO3)c(C)c2cc1Cl (stereo unspecified)	-7%	0%
O=C(/C=C/c1cccs1)N1CCOCC1	6.3µM*	-6%
Cc1cc(C)cc(NS(=O)(=O)c2ccc3c(c2)NC(=O)C(C)S3)c1 (stereo unspecified)	-1%	-2%
CC1=Nc2cc(C(=O)NCCc3ccc(Cl)cc3)ccc2Sc2c(C)ccc(C)c21	25µM*	-1%
CC(=O)NCCC(=O)Nc1cccc(S(=O)(=O)N(C)c2ccccc2)c1	-4%	1%
CSCC[C@H](NC(=O)COc1ccc(Cl)cc1)c1nc2ccccc2[nH]1	13µM*	7.1µM*
COC(=O)c1ccc(NC(=O)CSc2nnc(COc3c(C)cccc3C)o2)cc1	25µM*	5%
C/C(=N\Nc1nc2ccccc2s1)c1cccs1	-23%	-11%
COc1ccc(NC(=O)C2=C(C)Nc3nc(SCc4ccccc4C)nn3C2c2ccc(Br)cc2)cc1 (stereo unspecified)	-10%	-1%
O=C1C2=C(Nc3ccccc3SC2c2ccc(Cl)c(Cl)c2)c2ccccc21 (stereo unspecified)	10µM*	-2%
COc1ccc(CN2CCc3nc(N4CCN(c5ccc(F)cc5)CC4)ncc3C2)c(OC)c1OC	-15%	-22%
COc1ccc(NC(=O)C(=O)NCC2(c3ccccc3)CCCC2)c(OC)c1	0%	1%
Cc1sc(NC(=O)c2cccc([N+](=O)[O-])c2)c(C(N)=O)c1-c1ccc(C(C)(C)C)cc1	13µM*	4%
CCN(CC)S(=O)(=O)c1ccc(OC)c(NC(=O)c2cc([N+](=O)[O-])ccc2Cl)c1	-1%	2%
COCCN1C=C(C(=O)OC)C(c2cc(Br)c(OC)c(OC)c2)C(C(=O)OC)=C1	u	22µM*
COc1ccc(C(=O)c2oc3ccccc3c2NC(=O)c2nc(SC)ncc2Cl)cc1Cl	3%	-1%
COc1cccc(/C=C/c2nc(C#N)c(N3CCCCCC3)o2)c1	29%	-8%
CCOc1ccc(Cn2c(CNS(=O)(=O)c3cccs3)nc3cccnc32)cc1	14%	-2%
COC(=O)c1c(NC(=O)COc2ccc(Cl)cc2)sc(C)c1C	-4%	-3%
COc1ccc(OCC(O)CN2CCC(CN3C(=O)c4cccc5cccc(c45)C3=O)CC2)cc1 (stereo unspecified)	8%	-1%
O=C1CSC2(C(=O)N(Cc3ccccc3F)c3ccccc32)N1c1cccc(C(F)(F)F)c1 (stereo unspecified)	-5%	-11%
Cc1ccc(NC(=O)Cc2ccc(-n3c(C)nc4cccnc43)cc2)c(Cl)c1	-2%	8.9µM*
SMILES	Cruzain inh noDet	Cruzain Triton
Nc1ncnc2nn([C@H]3O[C@@H](CO)[C@@H](O)[C@H]3O)nc12	14%	2%
COc1ccc(Cl)cc1N/C(N)=N/c1nc(CSc2ccc(C)cc2)cc(=O)[nH]1	u	0%
O=C(OCC1OC(OC(=O)c2cc(O)c(O)c(OC(=O)c3cc(O)c(O)c(O)c3)c2)[C@@H](OC(=O)c2cc(O)c(O)c(OC(=O)c3cc(O)c(O)c(O)c3)c2)C(OC(=O)c2cc(O)c(O)c(OC(=O)c3cc(O)c(O)c(O)c3)c2)C1OC(=O)c1cc(O)c(O)c(OC(=O)c2cc(O)c(O)c(O)c2)c1)c1cc(O)c(O)c(OC(=O)c2cc(O)c(O)c(O)c2)c1 (stereo partly specified)	7.9µM*	16µM*
CC1=Nc2cc(C(=O)NCCc3ccccc3)ccc2Sc2c(C)ccc(C)c21	u	-4%
COC(=O)c1c(NC(=O)COC(=O)c2ccc(C)s2)sc2c1CCCCC2	-2%	1%
CC(=O)N1CCc2c(sc3c2c(=O)n(CCc2ccccc2)c(=O)n3Cc2cccc(C)c2)C1	u	-3%
CCOc1ccc(Nc2nc3ccccc3n3nnnc23)cc1	-1%	-3%
CC1=CC(C)(C)NC(=S)N1c1ccc(C)cc1	1%	-2%
Cc1ccc(NC(=O)COC(=O)/C=C/c2cccs2)cc1	-8%	0%
Cc1nn(C(=O)c2cccs2)c(C)c1CN1C(=O)c2ccccc2C1=O	20µM*	1%
NC(=O)Cn1c(=O)n(CCCCCC(=O)NCc2ccccc2Cl)c(=O)c2sccc21	2%	-4%
O=C(CCn1c(=O)c2cccn2c2cccnc21)N1CCN(c2ccccc2F)CC1	-5%	0%
O=C(NC1CC(=O)N(c2ccc(Cl)cc2)C1)C(=O)c1c[nH]c2ccccc12 (stereo unspecified)	u	-5%
CCOC(=O)CC(NC(=O)CCc1c(C)nc2c(c1C)c(=O)n(C)c(=O)n2C)c1ccc(OCC)c(OC)c1 (stereo unspecified)	5%	2%
CCOC(=O)c1cc(-c2ccccc2)n(-c2cccc(C(=O)N(C)c3ccc(C)cc3)c2)c1C	-4%	-4%
CCNc1ncc2nc(-c3ccccc3)c(=O)n(C)c2n1	u	-1%
Cc1cc(O)c2c(c1O)C(=O)C(O)=C(O)C2=O	-19%	-11%
CCC(C)NC(=O)c1ccc2nc(Cc3ccccc3)oc2c1 (stereo unspecified)	-5%	-2%
Cc1c2cnn(CC(=O)N3CCCCC3)c(=O)c2c(C)n1Cc1ccc(Cl)cc1	1%	-1%
O=C(C1=C[C@@H]2[C@H]3C(=O)N(c4cccc(Cl)c4)C(=O)[C@H]3[C@@H](C(=O)c3ccc(Cl)cc3)N2C=C1)c1ccccc1	16µM*	0%
CC(=NCc1cccnc1)c1c(O)n(Cc2ccccc2)c(=O)[nH]c1=O	-2%	-1%
CCN(CC)CCSc1nnc2c3cc(F)ccc3n(C)c2n1	13µM*	16µM*
C/C(=N\Nc1cccc2ccccc12)c1c(O)n(Cc2ccccc2)c(=O)[nH]c1=O	10µM*	-5%
CCN(CC)c1ccc(-c2nc(-c3ccccc3C)no2)cc1[N+](=O)[O-]	6%	-12%
Cc1cccc(NC(=O)c2cc3c([nH]c4ccccc43)c(C)n2)c1C	u	0%
SMILES	Cruzain inh noDet	Cruzain Triton
Cc1cccc(CSc2cn(CC(=O)N3CCCCC3)c3ccccc23)c1	10%	-8%
Cc1ccc(-c2nc(-c3cc4c([nH]c3=O)CC(C)(C)CC4=O)sc2C)cc1	-2%	-4%
CC(C)OCCCn1c(=O)c2ccccc2n2c(-c3cc(Cl)ccc3O)nnc12	7%	-10%
O=C(Cn1nnc(-c2cccc(C(F)(F)F)c2)n1)NC(=O)NCc1ccco1	16µM*	5%
CCCn1c(=N)c(C(=O)NCc2cccnc2)cc2c(=O)n3cc(C)ccc3nc21	23%	2%
CCOC(=O)c1c(NC(=O)C2c3ccccc3Oc3ccccc32)sc(C(N)=O)c1C	-24%	2%
CN(C)c1ccc(C2(c3ccc(N(C)C)cc3)OC(=O)c3cc(N(C)C)ccc32)cc1	25µM*	-5%
OCCNc1nc(Nc2ccccc2)nc2ccccc12	16µM*	u
Cc1cc2cc3c(cc2nc1SCC(=O)Nc1nc(C)c(C)s1)OCO3	32µM*	5%

Assay outcomes deposited in PubChem by National Center for Advancing Translational Sciences (NCATS).
